Bioassay records (PubChem)
The list is not random: actives were taken first. Their share in the collection is about 7.4%.
SMN2 splice up – enhancers of SMN2 splice variant expression | HEK293 SMN2-luciferase splicing reporter, luminescence, 30-36 h | Potency, µM (top dose mostly 46.1 µM), inactives show at the top dose activity change, positive = activation, most hits filed as activators | hit rate 2.8% among 210,000; also: % of control where 0% means no effect; nearly all actives have a fitted effect of over 55% in size
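qHTS luciferase splicing reporter: luminescence rises when SMN2 exon 7 is included in transfected HEK293 cells. Compound exposure lasted 30-36 h at 37C, with 4.5 mM final sodium butyrate as control, followed by a ONE-Glo read.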
FLuc modulator – counter-screen for miR-21 project: firefly luciferase inhibitors or activators | hit rate 6.9% among 360,000 | purified FLuc, Km substrates, luminescence inhibition | Potency, µM (doses to about 57.5 µM), inactives show at the top dose activity change, negative = inhibition, hits mostly inhibitors;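 also: plate controls were vehicle for no effect and reference inhibitor for full effect; nearly all actives have a fitted effect of over 55% in size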
Target sequence (P08659 whole entry, looked up): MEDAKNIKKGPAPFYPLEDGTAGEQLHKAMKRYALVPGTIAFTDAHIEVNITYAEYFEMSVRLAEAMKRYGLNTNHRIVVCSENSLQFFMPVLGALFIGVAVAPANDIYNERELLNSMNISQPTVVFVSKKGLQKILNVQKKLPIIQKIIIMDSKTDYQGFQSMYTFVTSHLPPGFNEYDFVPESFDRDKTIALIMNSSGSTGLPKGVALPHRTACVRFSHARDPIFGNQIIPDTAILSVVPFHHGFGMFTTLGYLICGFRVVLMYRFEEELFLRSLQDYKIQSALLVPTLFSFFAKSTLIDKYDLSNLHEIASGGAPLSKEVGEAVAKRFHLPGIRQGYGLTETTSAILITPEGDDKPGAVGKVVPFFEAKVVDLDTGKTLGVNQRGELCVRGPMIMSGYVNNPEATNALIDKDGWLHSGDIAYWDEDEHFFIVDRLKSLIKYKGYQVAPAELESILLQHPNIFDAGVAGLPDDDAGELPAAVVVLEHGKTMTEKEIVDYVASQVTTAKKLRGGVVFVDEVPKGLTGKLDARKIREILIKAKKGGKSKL
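Purified P. pyralis luciferase, 10 nM final, with Km-level 10 uM D-luciferin and 10 uM ATP in 50 mM Tris acetate pH 7.5, 10 mM Mg acetate, 0.01% Tween-20, 0.05% BSA; 6-point qHTS titration about 60 µM downward; luminescence read.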
ELG1 genotoxic – inducers of genotoxicity in HEK293T ELG1-luciferase cells; HEK293T ELG1-luciferase reporter, luminescence, 16 h; Potency, µM (doses to about 46 µM), for inactives: at the highest dose activity change, positive = activation, most hits filed as activators; hit rate 1.3% among 330,000; AID 504466; also: % of control where 0% means no effect; nearly all actives have a fitted effect of over 60% in size
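Screening used a luciferase reporter fused to human ELG1 in HEK293T cells. Luminescence was read on a CCD plate imager after 16 hr exposure and 30 min ONE-Glo incubation.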
NPC1 prom act – activates the NPC1 promoter; Huh7 NPC1 promoter luciferase reporter, 24 h; Potency, µM (top dose mostly 9.22 µM), for inactives: at the top dose activation, actives largely listed as activators; hit rate 2.4% among 320,000; AID 485313; also: % of control where 0% means no effect; nearly all actives have a fitted effect of over 60% in size
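Quantitative HTS used a cell-based reporter: Huh7 cells stably bearing the NPC1 promoter upstream of luciferase were treated with compounds for 24 h, and promoter activation was read as luminescence.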
Rab9 prom act – Rab9 promoter activation | Potency, µM (series often up to 9.22 µM), for the others: at the highest dose activation, negative = inhibition, most hits filed as activators | Huh7 Rab9 promoter-luciferase reporter, luminescence, 24 h | hit rate 2.8% among 320,000; also: % of control where 0% means no effect; nearly all actives have a fitted effect of over 60% in size
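Steps: seed 1500 Huh7 Rab9-luc cells per well, rest 2 h at 37 °C; add compound in DMSO; incubate 24 h; add luciferase reagent, 10 min ambient; read luminescence.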
An asterisk follows results filed as active; ? = inconclusive; . = no result given; [ ] = remark or other dose. Calls follow the shape of the dose curve; as a rule, active = well fitted curve in the direction sought with a large enough effect; inconclusive = small, poorly fitted or top-dose-only effect, or another doubt; inactive = no such curve, though single readings can be large; an effect the other way counts as inactive or inconclusive. Potency is read from the fitted curve at half-maximal effect.

SMILES	SMN2 splice up	FLuc modulator	ELG1 genotoxic	NPC1 prom act	Rab9 prom act
COc1ccccc1NC(=O)CSc1nnc(CNC(=O)c2ccco2)n1C	.	-1%	1%	1%	-1%
Cc1cccn2c(N)c(-c3ccccc3)nc12	27%	11µM*	?	?	3.5µM*
COc1ccc(-c2cc3cc(OC)c(OC)cc3c(C)n2)cc1C	.	17µM*	0%	2%	-1%
CCn1nc(C(=O)N[C@@H](CCSC)c2nc3ccccc3[nH]2)c2ccccc2c1=O	18%	11µM*	16%	2%	0%
COc1ccc(/C=N/NC(=O)c2sccc2OCc2ccc(F)cc2)cc1OC	-11%	13µM*	0%	-8%	-1%
CCN(C(=O)COC(=O)CNC(=O)c1sc2ccccc2c1Cl)C1CCCCC1	.	12µM*	2%	-4%	3%
CC1CC(C)CN(C(=S)Nc2ccc(SC(F)F)cc2)C1 (configuration not stated)	16%	?	-3%	-5%	-3%
CCOC(=O)Nc1ccc2c(C)cc(=O)oc2c1	14µM*	15µM*	18µM*	?	?
CCC1SC(=NC(=O)c2ccc(Cl)c(Cl)c2)NC1=O (configuration not stated)	?	24µM*	?	23%	23%
Cc1ccc(-n2ncc3c(NCCCn4ccnc4)ncnc32)c(C)c1	-25%	0%	-2%	0%	-7%
c1ccc2[nH]c(CSc3nccs3)nc2c1	?	?	9%	14%	14%
Cc1ccc(C(=O)NC2CCCCC2)cc1	14µM*	21µM*	30%	2.8µM*	2.5µM*
Fc1ccc(-c2nnc(-c3ccc(Cl)cc3Cl)o2)cc1	1µM*	0.48µM*	1.6µM*	0.22µM*	0.32µM*
Cc1cc(=O)oc(C)c1C(=O)OCC(=O)c1ccc(Br)cc1	-18%	9.5µM*	-1%	1%	12%
CC(=O)N1CCc2c(sc(NC(=O)c3ccc([N+](=O)[O-])o3)c2C#N)C1	11µM*	?	?	?	4µM*
CC(C)CNC(=S)NC(=O)c1ccc(F)cc1	?	30µM*	?	22%	17%
Cc1ccc(-c2nc3ccccc3o2)cc1NC(=O)c1ccc2c(c1)OCO2	.	?	7.3µM*	?	-4%
COc1cc2c(cc1OC)C(c1ccc(-c3ccc(Cl)c(Cl)c3)o1)=NCC2	-62%	15µM*	-16%	-1%	-8%
Cc1ccc(-c2cc(C(=O)Oc3ccccc3)c3cccc(C)c3n2)cc1	-2%	-5%	.	.	.
CCn1c(/C=C/c2cc[n+](C)cc2)nc2ccccc21	.	2%	-4%	8%	5%
CCc1cc2c(cc3c(=O)n(CC(=O)NCCCN4CCCCCC4)nc(CC)n32)s1	.	0%	6%	5%	-7%
CCCCN=Cc1sc2ccc(OCC)cc2c1O	16%	21µM*	14%	17%	24%
N#CCCS(=O)(=O)c1ccccc1	17%	.	.	.	.
Cc1cccc(OCCCn2c(=O)sc3ccccc32)c1	-5%	21µM*	?	6%	3.2µM*
COc1ccc(CN(C(=O)c2ccc(C)cc2)c2cccc(N)c2)cc1	.	-7%	-3%	-4%	1%
SMILES	SMN2 splice up	FLuc modulator	ELG1 genotoxic	NPC1 prom act	Rab9 prom act
O=C(CCl)Nc1cccc(-c2cnc3ccccc3n2)c1	-2%	12µM*	-38%	-5%	-34%
C/C(=N/NC(=O)c1ccco1)c1ccc(NC(=O)c2ccc(F)cc2)cc1	16µM*	?	13%	29%	?
COc1ccc(-c2cc(C(=O)NCc3ccco3)c3ccccc3n2)c(OC)c1	.	?	-13%	-4%	0%
COc1ccc(N2CCN(C(=O)CNC(=O)c3nn(-c4ccc(OC)cc4)c(=O)c4ccccc34)CC2)cc1	.	?	-19%	-1%	8%
O=C(Nc1cccs1)NC1CCCC1	-5%	-17%	17%	22%	10%
Cc1ccnc(NC(=O)Nc2ccc(Br)cc2Cl)c1	2.2µM*	0.48µM*	?	1µM*	0.63µM*
CCCOc1ccc(/C=N/NC(=O)c2c(-c3ccccc3)noc2C)cc1OC	.	0%	-5%	-3%	5%
Cc1cc(NCc2ccncc2)ccc1Br	.	-6%	-1%	7%	15%
COc1cccc(-c2cc(C(F)(F)F)nc(-n3nc(C)c(Br)c3C)n2)c1	6%	-1%	.	.	.
CC(OC(=O)c1ccc([N+](=O)[O-])s1)C(=O)NC1CCCCC1C (configuration not stated)	.	2%	-2%	-8%	-9%
O=C(Nc1ccc(-c2nc3ncccc3o2)cc1)c1ccco1	?	8.5µM*	?	2.5µM*	1.6µM*
COc1cccc(NC(=O)Nc2ccc(Br)cn2)c1	.	?	?	?	3.2µM*
C=CCC[C@@H](Cc1ccc(F)cc1)C(=O)OC[C@@H](NC(=O)[C@H](CC=C)CC(=O)NCCO)C(C)(C)C	.	.	-3%	.	.
O=C(O)CCCc1ccc2c(c1)CCc1ccccc1-2	.	4.3µM*	10%	-1%	-1%
Cc1ccc(NC(=O)CN2C(=O)CC(c3ccco3)Sc3ccccc32)cc1Cl (configuration not stated)	-5%	-14%	.	.	.
CCc1ccc2c(COC(=O)c3n[nH]c4ccccc34)cc(=O)oc2c1	?	5.4µM*	?	?	?
CCN(c1ccc(OC)cc1)S(=O)(=O)c1nnc(NC(=O)COc2ccccc2)s1	.	0%	-4%	3%	-1%
O=C(O)c1cc(-c2ccc(O)cc2)nc2ccccc12	-5%	?	3%	0%	-2%
CCCCc1c(C)nc2nc(SCc3ccc(Cl)cc3)[nH]n2c1=O	.	-19%	-2%	-1%	-3%
COc1ccccc1OCC(=O)Nc1ccccc1C(=O)N1CCCCC1	.	3%	1%	-1%	3%
O=C(Nc1nc2ccccc2s1)c1ccccc1	3.5µM*	1.7µM*	1µM*	1µM*	0.45µM*
COc1ccc(C)c2sc(=NC(=O)C(C)C)n(C)c12	-16%	-1%	2%	6%	2%
CCC(=O)c1ccc(-c2ccccc2)cc1	?	15µM*	?	3%	2%
O=C(O)COCC(=O)Nc1ccc2c(c1)oc1ccccc12	.	17µM*	1%	-2%	0%
Cc1ccc2nc(NC(=O)CSCC(=O)OCC(=O)c3ccccc3)sc2c1	-26%	17µM*	4%	-21%	-32%
C/C(=N\Nc1ccc(Cl)c(C(=O)O)c1)c1cc2ccccc2o1	25%	27µM*	?	18%	?
O=C(OCC(=O)N1CCCCCC1)c1ccc[nH]c1=O	.	.	0%	.	.
CN1C(=O)C(CC(=O)Nc2ccc(F)cc2)N(NC(=O)c2cccc(F)c2)C1=S (configuration not stated)	.	2%	-2%	-1%	-3%
CC(C)c1ccc(S(=O)(=O)Nc2ccc3c(c2)OCO3)cc1	.	.	0%	.	.
